# Reference: PubChem BioAssay (EPA / NIEHS)
# Active and inactive are the calls of the source. How the source made its calls: active means hit-call score of the fitted dose curve at least 0.9, where 1 is the maximum; inactive means score below 0.9.
# Assay: CCTE_Simmons_MITO_inhib_resp_rate: CCTE's HepG2 Seahorse XF Respirometric Screening Assay at Inhibited Respiratory State [full ETC block], Simmons Lab (AID 2284006)
# Settings: actives raise or lower the signal
# Procedure, shortened: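 OCR read-out in the inhibited phase following rotenone/antimycin A, after compound and FCCP injections, in HepG2 cells. Seven concentrations (125 nM to 100 uM final), three biological replicates, 6-min cycles over 72 min; DMSO baseline.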
SMILES,outcome,AC50
CCCCCCCCCCCCN1CCCC1=O,inactive,
OC1CCC(C2CCCCC2)CC1 (stereo not drawn),inactive,
NC(=O)N(O)[C@@H]1C=C[C@H](Oc2cccc(Oc3ccc(F)cc3)c2)C1,inactive,
O=[N+]([O-])c1ccc(O)cc1,inactive,
Nc1cccc2c(N)cccc12,,39.8 µM (active)
CCc1nn(C2CCCCC2)c2cc(C3(C#N)CCC(C(=O)O)CC3)ccc12 (stereo not drawn),inactive,
Oc1cc2ccccc2c2ccccc12,,11.1 µM (active)
CCCOC(=O)c1ccc(O)cc1,inactive,
CN1CCN(c2ccccc2/C=C2\SCCN(c3ccc(Cl)c(Cl)c3)C2=O)CC1,inactive,
CC[C@H](c1ccc(O)cc1)[C@@H](CC)c1ccc(O)cc1,,40.4 µM (active)
NC(=O)N1C(=O)C(C(=O)c2cc(Cl)cs2)c2cc(F)c(Cl)cc21 (stereo not drawn),inactive,
O=C(O)Cc1cc(I)c(Oc2cc(I)c(O)c(I)c2)c(I)c1,inactive,
Cc1cc(CCN2CCN(c3nsc4ccccc34)CC2)cc2c1NC(=O)CC2(C)C,inactive,
